ATXN2 expr inh = ATXN2 expression inhibition; Potency, µM (doses to about 57 µM), for inactives: at the top dose activity change, negative = inhibition, most hits filed as inhibitors; hit rate 0.72% among 360,000; AID 1745845; HEK-293 ATXN2-luciferase reporter, luminescence, 24 h; further: on the % scale 0 is the no-effect control and ±100 the full control effect; nearly all actives have a fitted effect of over 55% in size
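ATXN2-luciferase reporter cells (luciferase flanked by upstream and downstream ATXN2 gene portions) were treated 24 h at 37 °C with compounds at up to 57 uM. SteadyGlo luminescence gave expression; GF-AFC fluorescence gave viability.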
HepG2 viability = counter-screen for TGF-b inhibitors: cytotoxicity in HepG2 cells; hit rate 0.76% among 410,000; Potency, µM (doses to about 46.1 µM), for the others: top-dose activity change, negative = cytotoxicity, hits mostly cytotoxic; HepG2 CAGA-GFP viability, ATP luminescence, 18 h
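CellTiter-Glo luminescence gave cytotoxicity after 18 hours at 37 degrees C. The cells were HepG2 CAGA-GFP in 1% FBS DMEM, stimulated with 500 pg/mL TGF-beta after compound addition. %Activity was normalised to no-cell wells (complete cell-killing) and DMSO (no toxicity), and curves were fitted and classified.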
ATXN viability = reduces viability in counter-screen for ATXN expression inhibitors; hit rate 0.49% among 400,000; Potency, µM (top dose mostly 56.7 µM), usual class: cytotoxic; S2 cells (HEK-293 line with an ATXN2-luciferase reporter) viability, CellTiter-Fluor protease fluorescence, 24 h; AID 651635; further: nearly all actives have a fitted effect of over 40% in size
12-LOX inh = ALOX12 (human) lipoxygenase inhibition; hit rate 1.1% among 580,000; Potency, µM (top dose mostly 108 µM), without a hit: at the highest dose activity change, negative = inhibition, most hits filed as inhibitors; purified 12hLO, xylenol orange hydroperoxide absorbance; further: on the % scale 0 is the no-effect control and ±100 the full control effect
Target sequence (P18054 whole entry, looked up): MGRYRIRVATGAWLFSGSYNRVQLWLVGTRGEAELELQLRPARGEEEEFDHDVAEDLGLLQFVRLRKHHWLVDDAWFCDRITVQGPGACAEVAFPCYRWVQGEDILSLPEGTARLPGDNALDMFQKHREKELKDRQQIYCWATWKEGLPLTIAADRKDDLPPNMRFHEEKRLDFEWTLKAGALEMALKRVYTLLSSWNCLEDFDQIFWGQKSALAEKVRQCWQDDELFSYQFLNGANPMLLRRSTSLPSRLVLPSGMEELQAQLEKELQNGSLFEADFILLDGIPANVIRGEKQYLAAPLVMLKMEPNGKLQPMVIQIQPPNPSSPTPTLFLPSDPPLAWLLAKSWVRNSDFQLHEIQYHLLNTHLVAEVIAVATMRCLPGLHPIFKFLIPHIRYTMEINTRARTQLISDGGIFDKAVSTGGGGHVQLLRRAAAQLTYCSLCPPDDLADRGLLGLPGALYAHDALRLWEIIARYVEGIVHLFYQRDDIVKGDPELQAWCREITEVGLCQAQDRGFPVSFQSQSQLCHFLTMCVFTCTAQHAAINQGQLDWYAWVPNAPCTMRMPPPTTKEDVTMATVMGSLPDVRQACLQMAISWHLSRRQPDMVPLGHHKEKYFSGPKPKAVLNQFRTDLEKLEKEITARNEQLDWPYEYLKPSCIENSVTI
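Hydroperoxide product was detected by ferrous iron/xylenol orange as the 573 to 405 nm absorbance ratio. Arachidonic acid at 40 uM (final) was turned over for 30 min at room temperature by 150 nM human 12hLO, pH 7.0 Hepes buffer, after 15 min compound preincubation.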
TGFb SMAD3 inh = inhibitors of TGF-b signaling | AID 588855 | Potency, µM (series often up to 46.1 µM), without a hit: top-dose activity, negative = inhibition, actives largely listed as inhibitors | HepG2 CAGA-GFP TGF-b/SMAD3 reporter, GFP fluorescence, 18 h; TGF-beta stimulated, 500 pg/mL final | hit rate 1.2% among 410,000; further: on the % scale 0 is the no-effect control and ±100 the full control effect; nearly all actives have a fitted effect of over 65% in size
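Inhibition was scored as loss of TGF-beta-induced (500 pg/mL final, 18 hours, 37 degrees C) GFP in HEPG2 cells carrying a CAGA-GFP reporter, in DMEM with 1% FBS. Well GFP was summed per cell; Activity was normalised to unstimulated and stimulated DMSO wells, then concentration-response fitting.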
The depositor's hits bear a star; i = inactive; ? = inconclusive; . = no result given; [ ] = dose if it differs, or a comment. A selection: hits, their analogues and other compounds. The true share with any hit is near 2.7%. The call rests on the fitted dose curve; in most records, active means well fitted curve in the direction sought with a large enough effect; inconclusive means small, poorly fitted or top-dose-only effect, or another doubt; inactive means no such curve, though single readings can be large; an effect the other way counts as inactive or inconclusive. Potency means the concentration at half of the fitted maximal effect.

SMILES	ATXN2 expr inh	HepG2 viability	ATXN viability	12-LOX inh	TGFb SMAD3 inh
COc1ccc(CC(=O)Nc2ncc([N+](=O)[O-])s2)cc1OC	.	12.0%	i	35.5µM*	-10.7%
N#Cc1cccc(NC(=O)N[C@H]2[C@H](O)[C@@H](N3CCC(Cc4ccccc4)CC3)[C@@H]3OC[C@H]2O3)c1	.	.	.	44.7µM*	.
O=C(COc1ccccc1)Nc1cc(S(=O)(=O)N2CCOCC2)ccc1N1CCCC1	0.0%	-1.6%	?	8.6%	-5.1%
CCCCc1c(-c2ccccc2OC)ncn1CCc1ccccc1OC	?	.	31.6µM*	-17.8%	.
COc1ccc(-n2c(COc3ccc(Cl)cc3Cl)n[nH]c2=S)cc1	.	-3.6%	i	?	?
Cc1cc(O)c(C(C)C)cc1N=Nc1ccccc1C(=O)O	5.6%	-51.3%	?	16.6%	?
O=C1NC2(C(=O)Nc3ccc(F)c(Cl)c3)CCC(=O)N2c2ccccc21 (configuration not stated)	.	.	.	48.7%	.
C=CCOc1ccc(C(=O)/C=C2/C(=O)Nc3ccccc32)cc1	-1.8%	-38.5%	i	-26.6%	0.0%
O=C(COc1ccc(F)cc1)N1CCC2(CC1)NC(=O)N(c1ccccc1Cl)N2	.	.	.	1.41µM*	.
Cc1cccc(OCc2ccc(C(N)=O)cc2)c1	.	.	.	6.9%	.
CN1CCN(c2cc(C(=O)O)c3cc(NC(=O)c4ccc(Cl)cc4)ccc3n2)CC1	.	.	.	-81.5%	.
C/C(=N\NC(=O)C1CCCC1)c1ccc(NC(=O)C(F)(F)F)cc1	9.1%	-93.5%	i	11.1%	11.2µM*
CCOC(=O)C1=C(C)N(C[C@@H]2CC[C@@H](Cc3ccc(-c4ccccc4)cc3)O2)C(=O)NC1c1ccc(SCc2ccco2)c([N+](=O)[O-])c1 (some centres not stated)	-4.7%	-25.7%	i	17.8µM*	-20.1%
O=C(O)c1cc(O)c2c(c1)[C@H]([C@H]1c3cc(C(=O)O)cc(O)c3C(=O)c3c(O[C@@H]4O[C@H](CO)[C@@H](O)[C@H](O)[C@H]4O)cccc31)c1cccc(OC3O[C@H](CO)[C@@H](O)[C@H](O)[C@H]3O)c1C2=O (some centres not stated)	-25.9%	-33.6%	?	?	?
Cc1ccc(C=Nc2ccc(Nc3ccccc3)cc2)s1	.	.	.	39.8µM*	.
CCOc1ccc(NC(=O)c2nc3ccccc3nc2N(CC)CC)cc1	.	.	.	0.0%	.
COc1ccc(NCc2nc3ccccc3n2CCOc2ccccc2C)cc1	-9.6%	-37.7%	?	3.3%	?
COc1ccc(-c2coc3cc(OC(=O)c4ccccc4)ccc3c2=O)cc1OC	.	.	.	-11.8%	.
CSc1ccc(/C=C/C(=O)c2ccc(NC(=O)c3cccc(C)c3)cc2)cc1	.	.	.	16.8%	.
Cc1ccc(S(=O)(=O)N2CCc3cc(C(=O)N(C)Cc4ccccc4)ccc32)cc1	-39.0%	1.5%	7.08µM*	-20.7%	?
Cc1cccc(/C=C(/C#N)C(=O)c2c(C)[nH]c3ccccc23)c1	.	.	.	13.1%	.
Cc1ccc(NC(=S)Nc2ccccn2)c(C)c1	32.3%	-2.0%	i	11.2µM*	?
CCCn1nc(C(=O)Nc2ccccc2Br)c2ccccc2c1=O	.	.	.	2.4%	.
CC(O)CNCCCOc1ccc(C(C)(C)c2ccccc2)cc1 (configuration not stated)	.	.	.	4.47µM*	.
CCOC(=O)c1cnn(-c2cc(C)nc3c(-c4ccc(Cl)cc4Cl)c(C)nn23)c1N	.	.	.	7.0%	.
SMILES	ATXN2 expr inh	HepG2 viability	ATXN viability	12-LOX inh	TGFb SMAD3 inh
COCCNC(=O)CC(c1ccc(Cl)cc1)c1c[nH]c2ccc([N+](=O)[O-])cc12 (configuration not stated)	.	.	.	7.08µM*	.
COc1ccc(C/C(C)=N/NC(=S)Nc2ccccc2)cc1	.	2.7%	.	?	?
COc1ccc(Cc2c(-c3cccc(Cl)c3)nc3cc(C)c(Br)c(C)n23)c(C)c1	6.4%	.	i	?	.
CC(=O)c1cccc(NC(=O)C2(c3ccc(Br)cc3)CCCC2)c1	.	.	.	-25.0%	.
CC(C)(C)c1ccc(-c2cc(C[C@H]3CNCC[C@H]3CC(=O)N3CCN(Cc4ccccc4)CC3)no2)cc1	.	.	.	-24.4%	.
CCOC(=O)C1=C(C)NC(C)=C(C(=O)OCC)C1c1ccccc1/C=C/C(=O)OC(C)(C)C	35.5µM*	.	?	.	.
Cn1nc(C(=O)N2CCN(CC(=O)N3CCCC3)CC2)c2ccccc2c1=O	.	.	.	-0.8%	.
CN(CC(=O)Nc1cccc(F)c1)C(=O)c1cn(-c2ccccc2)nc1-c1ccc(F)cc1	.	-47.5%	?	?	22.4µM*
COc1ccc(-c2n[nH]c(C)c2-c2cnn(-c3ccccc3)c2)c(O)c1	-3.6%	-47.8%	i	-49.9%	12.6µM*
COc1ccc(OC)c(CN2CCN(C(=O)c3cc4c(s3)CCCCC4)CC2)c1	.	.	.	-10.3%	.
CCC1(c2ccc(Cl)cc2)NC(=S)N(c2ccccc2)N1 (configuration not stated)	15.3%	-25.9%	i	15.8µM*	-9.7%
Cc1cc(=S)n2cn[nH]c2n1	.	.	.	0.447µM*	.
COc1ccc(-c2noc([C@@H]3Cc4nc[nH]c4CN3C(=O)NC3CCCCC3)n2)cc1	.	.	.	3.55µM*	.
CCOC(=O)c1c(NC(=O)c2cccs2)sc2c1CC(C)(C)OC2	-11.1%	0.1µM*	i	?	-21.9%
Cc1ccc(S(C)(=O)=O)cc1NC(=O)CCNC(=O)Cc1ccccc1	.	.	.	-24.5%	.
C[C@H](CO)N1C[C@H](C)[C@H](CN(C)CC2CCCCC2)Oc2ccc(NS(=O)(=O)c3ccc(F)cc3)cc2CC1=O	?	-105.0%	28.2µM*	-14.9%	?
Cc1cc(NC(=O)c2ccoc2C)ccc1Br	50.5%	-50.9%	i	?	15.8µM*
Cc1sc(-n2cnnn2)c(C(=O)Nc2ccc3c(c2)OCCO3)c1C	.	.	.	1.4%	.
O=C(/C=C/c1ccc(-c2ccccc2Cl)o1)c1ccc(F)cc1	.	.	.	11.2µM*	.
C=C(C)CNC(=S)N/N=C/c1ccsc1	.	.	.	-28.9%	.
COc1cccc(C2CC(=O)Nc3c2c(=O)nc(SC)n3C)c1OC (configuration not stated)	.	.	.	-5.9%	.
C[C@H](O)C#Cc1ccc2c(c1)O[C@@H](CN(C)Cc1ccc(-c3ccccc3)cc1)[C@H](C)CN([C@@H](C)CO)S2(=O)=O	20µM*	7.08µM*	15.8µM*	-0.8%	?
CN(C)c1ccc(C(=O)/C=C/c2ccco2)cc1	99.6%	-27.2%	i	?	-6.1%
COc1ccc(-c2n[nH]c(=S)n2-c2ccc(Br)cc2)cc1OC	34.5%	-7.5%	?	15.8µM*	5.7%
CCNC(=S)N/N=C/c1cc(C)ccc1C	0.4%	-20.7%	i	39.8µM*	4.9%
CC[n+]1c(/C=C/c2ccc(OC)c(OC)c2)ccc2ccccc21	.	0.8%	i	7.94µM*	26.2%
N#CCCN1CCN(c2cc(C(=O)O)c3cc(NC(=O)C4CCCC4)ccc3n2)CC1	.	.	.	-83.6%	.
COc1cccc(C(=O)NNC2=C(C(=O)C(F)(F)F)CCC2)c1	-31.9%	3.98µM*	i	216.7%	?
